Values joined by “and” are separate entries in the source; they are usually repeats but may differ in a detail not shown here. Identical values can stand only once. Inconclusive results are not listed. Entries that show only a call come without a potency. Active and inactive are the calls of the source. Unless noted, the call rests on the fitted dose curve; in most records, active means well fitted curve in the direction sought with a large enough effect; inconclusive means small, poorly fitted or top-dose-only effect, or another doubt; inactive means no such curve, though single readings can be large; an effect the other way counts as inactive or inconclusive. Numbered stars: 1 amine (or outer) side, 2 acyl side, 3 side chain; on linkers, the order of the positions; unused ones are H or OH. Bridge positions count the residues as written; N and C are the ends. Square brackets hold non-standard residues; d marks the D form. Peptide text beside a SMILES is read from it. I, II: the chains in the order shown. Actinocin(9to1) = Cc1c2oc3c(C)ccc(C(=O)[*:1])c3nc-2c(C(=O)[*:2])c(N)c1=O; NMeV = CN[C@H](C(=O)O)C(C)C; Sar = CNCC(=O)O
What was measured:
[1] = qHTS assay for small molecule antagonists of retinoid X receptor alpha signaling (AID 588546; active means well fitted inhibition curve with a large enough effect in the signal ratio, with a control signal flat, not every such curve was filed as active; the % refers to the signal ratio; further: potency means the concentration at half of the fitted maximal effect;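 on max response: cells stimulated with 9-cis-retinoic acid as agonist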); details: HEK293T RXRa-UAS-bla, beta-lactamase ratio, antagonist mode; measured here: W530 green channel, cytotoxicity proxy
How it was run: (§1)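 Beta-lactamase reporter inhibition, read as CCF4 fluorescence ratio (ex 405, em 460/530 nm) after 2 h at RT. HEK293T UAS-bla cells, 2500/well, were stimulated with 9-cis-RA at 500 or 100 nM final alongside test compound for 18 h at 37 C.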

[2] = target: Retinoic acid receptor RXR-alpha (Homo sapiens) (UniProt P19793); experiment: as above; details: HEK293T RXRa-UAS-bla, beta-lactamase ratio, antagonist mode
Sequence of Retinoic acid receptor RXR-alpha (Homo sapiens) (P19793 whole entry, looked up): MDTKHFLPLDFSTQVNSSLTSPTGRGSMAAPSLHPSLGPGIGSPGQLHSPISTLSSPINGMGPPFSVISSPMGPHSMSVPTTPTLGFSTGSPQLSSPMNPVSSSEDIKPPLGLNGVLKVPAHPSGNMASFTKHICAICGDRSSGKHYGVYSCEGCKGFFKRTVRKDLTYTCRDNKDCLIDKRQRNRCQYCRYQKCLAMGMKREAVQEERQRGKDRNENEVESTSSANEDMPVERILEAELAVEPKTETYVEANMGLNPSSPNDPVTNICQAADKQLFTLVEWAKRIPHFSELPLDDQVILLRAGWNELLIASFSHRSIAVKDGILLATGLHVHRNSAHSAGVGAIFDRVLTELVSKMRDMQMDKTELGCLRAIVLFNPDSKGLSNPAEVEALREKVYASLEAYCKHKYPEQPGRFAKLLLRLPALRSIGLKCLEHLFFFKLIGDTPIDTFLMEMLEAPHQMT
How it was run: as §1

[3] = target: Thyroid hormone receptor beta (Homo sapiens) (UniProt P10828); experiment: qHTS assay for small molecule antagonists of thyroid hormone receptor beta signaling (AID 588547; active means well fitted inhibition curve with a large enough effect in the signal ratio, with a control signal flat, not every such curve was filed as active; the % refers to the signal ratio; further: potency means the concentration at half of the fitted maximal effect;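 on activity change % (negative = inhibition): cells stimulated with 0.4 nM T3 agonist during compound exposure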); details: TR-UAS-bla HEK293, beta-lactamase ratio, antagonist mode, 18 h
Sequence of Thyroid hormone receptor beta (Homo sapiens) (P10828 whole entry, looked up): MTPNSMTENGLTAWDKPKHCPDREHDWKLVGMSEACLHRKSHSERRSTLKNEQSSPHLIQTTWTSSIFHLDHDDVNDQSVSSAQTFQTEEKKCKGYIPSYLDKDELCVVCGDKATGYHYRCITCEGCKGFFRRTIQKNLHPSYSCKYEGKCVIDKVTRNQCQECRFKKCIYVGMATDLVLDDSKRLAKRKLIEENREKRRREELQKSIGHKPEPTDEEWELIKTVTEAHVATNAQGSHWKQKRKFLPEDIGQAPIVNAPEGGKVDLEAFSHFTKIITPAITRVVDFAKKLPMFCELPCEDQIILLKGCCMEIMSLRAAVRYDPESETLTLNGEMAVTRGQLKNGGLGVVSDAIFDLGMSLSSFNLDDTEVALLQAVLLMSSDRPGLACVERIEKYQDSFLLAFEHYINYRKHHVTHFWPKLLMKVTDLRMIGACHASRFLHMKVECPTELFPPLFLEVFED
How it was run: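 TR-UAS-bla GripTite HEK293 cells in 2% charcoal/dextran FBS medium were preincubated 4 h at 37 C, given compound (0.59 nM to 92 uM) plus 0.4 nM T3 (final) for 18 h, then CCF4 for 2 h at RT; Hill fit gave IC50.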

[4] = target: Voltage-gated inwardly rectifying potassium channel KCNH2 (Homo sapiens) (UniProt Q12809); experiment: qHTS Assay for Small Molecule Inhibitors of the Human hERG Channel Activity (AID 588834);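 further: top concentration of the series differs between compounds; lower thallium flux fluorescence means stronger hERG block; nearly all actives have a fitted effect of over 50% in size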
Sequence of Voltage-gated inwardly rectifying potassium channel KCNH2 (Homo sapiens) (Q12809 whole entry, looked up): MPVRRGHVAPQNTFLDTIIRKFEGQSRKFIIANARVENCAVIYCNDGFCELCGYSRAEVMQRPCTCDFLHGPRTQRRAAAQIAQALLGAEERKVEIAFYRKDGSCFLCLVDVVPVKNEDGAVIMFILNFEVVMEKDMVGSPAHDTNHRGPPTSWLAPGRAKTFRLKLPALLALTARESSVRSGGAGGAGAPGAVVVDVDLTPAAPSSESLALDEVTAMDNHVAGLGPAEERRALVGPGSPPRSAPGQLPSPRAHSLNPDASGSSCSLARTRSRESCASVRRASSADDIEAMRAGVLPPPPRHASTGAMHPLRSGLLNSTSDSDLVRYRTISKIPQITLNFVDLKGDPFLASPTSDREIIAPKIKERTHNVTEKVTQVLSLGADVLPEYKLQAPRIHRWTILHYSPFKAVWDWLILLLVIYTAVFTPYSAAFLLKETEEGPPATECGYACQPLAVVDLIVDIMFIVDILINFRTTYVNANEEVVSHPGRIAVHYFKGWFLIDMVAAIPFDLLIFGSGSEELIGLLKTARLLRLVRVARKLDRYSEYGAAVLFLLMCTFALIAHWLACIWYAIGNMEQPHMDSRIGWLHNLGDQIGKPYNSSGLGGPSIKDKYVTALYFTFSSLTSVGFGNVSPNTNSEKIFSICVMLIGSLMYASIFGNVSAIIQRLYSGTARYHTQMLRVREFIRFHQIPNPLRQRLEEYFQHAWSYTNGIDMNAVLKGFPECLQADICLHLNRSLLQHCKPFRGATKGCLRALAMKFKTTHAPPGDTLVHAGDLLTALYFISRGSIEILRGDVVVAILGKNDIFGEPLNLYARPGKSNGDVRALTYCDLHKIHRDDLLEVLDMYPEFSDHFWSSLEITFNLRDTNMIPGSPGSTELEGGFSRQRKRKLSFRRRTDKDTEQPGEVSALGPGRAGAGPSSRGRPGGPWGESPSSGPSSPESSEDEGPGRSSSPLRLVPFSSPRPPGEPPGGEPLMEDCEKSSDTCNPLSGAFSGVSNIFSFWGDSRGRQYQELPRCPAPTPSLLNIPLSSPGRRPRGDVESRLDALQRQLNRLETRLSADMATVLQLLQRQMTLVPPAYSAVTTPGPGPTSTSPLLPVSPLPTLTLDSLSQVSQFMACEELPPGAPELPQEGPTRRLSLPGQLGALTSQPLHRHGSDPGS
How it was run: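 Measured: FluxOR fluorescence after thallium stimulation in U2OS cells transduced with hERG by baculovirus. Compounds pre-incubated around 10 min; medium Opti-MEM with 2% FCS. AC50 from Hill equation.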

[5] = target: Luciferin 4-monooxygenase (Photinus pyralis) (UniProt P08659); experiment: Biochemical firefly luciferase enzyme assay for NPC (AID 624030);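 further: purified P. pyralis luciferase at 10 nM with luciferin and ATP substrate; nearly all actives have a fitted effect of over 70% in size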
Sequence of Luciferin 4-monooxygenase (Photinus pyralis) (P08659 whole entry, looked up): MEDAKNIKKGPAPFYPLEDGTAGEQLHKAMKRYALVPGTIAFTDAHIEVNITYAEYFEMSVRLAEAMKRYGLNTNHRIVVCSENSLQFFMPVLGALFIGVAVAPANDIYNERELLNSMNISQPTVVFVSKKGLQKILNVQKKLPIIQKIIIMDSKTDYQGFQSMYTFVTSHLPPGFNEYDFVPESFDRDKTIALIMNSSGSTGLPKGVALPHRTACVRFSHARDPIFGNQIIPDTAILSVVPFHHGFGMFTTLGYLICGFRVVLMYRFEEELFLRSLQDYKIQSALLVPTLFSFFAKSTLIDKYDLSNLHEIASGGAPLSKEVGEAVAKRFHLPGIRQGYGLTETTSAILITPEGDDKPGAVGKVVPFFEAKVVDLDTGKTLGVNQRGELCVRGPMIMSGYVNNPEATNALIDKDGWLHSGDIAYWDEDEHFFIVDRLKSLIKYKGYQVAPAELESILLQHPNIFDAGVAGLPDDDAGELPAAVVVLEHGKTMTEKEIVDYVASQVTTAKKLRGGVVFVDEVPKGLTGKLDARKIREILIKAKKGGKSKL
How it was run: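 Counter-screen for direct inhibition of the luciferase enzyme by approved-drug library compounds, run at 10 nM enzyme in 50 mM Tris acetate (final). Luminescence was read within 5 min of enzyme-buffer addition and normalized to PTC124 versus DMSO (0%).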

[6] = S16 Schwann cell viability assay (CellTiter-Glo assay) (AID 624031);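 further: cellular ATP luminescence as a viability measure; nearly all actives have a fitted effect of over 70% in size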
How it was run: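 Luminescent ATP read-out (CellTiter-Glo) after 24 h compound exposure of native S16 rat Schwann cells at 37 °C. Signals were normalized between cell-free wells and DMSO-treated cells, set as 0% activity.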

[7] = target: Retinoic acid receptor RXR-alpha (Homo sapiens) (UniProt P19793); experiment: qHTS assay for small molecule agonists of retinoid X receptor alpha signaling (AID 588544; calls by dose curve)
[8] = S16 Schwann cell PMP22 intronic element firefly luciferase assay (AID 624032); further: nearly all actives have a fitted effect of over 30% in size
How it was run: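 Rat S16 Schwann cells stably carrying a PMP22 intronic element-driven Fluc reporter were seeded overnight, then exposed to compounds for 24 h at 37 °C. Luminescence was normalized to PTC124 (positive control) and DMSO (0% activity).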

[9] = S16 Schwann cell PMP22 intronic element beta-lactamase assay (AID 624044; calls by dose curve; further: nearly all actives have a fitted effect of over 15% in size); details: S16 rat Schwann cells, PMP22 element beta-lactamase FRET, 24 h; ratio activity, negative = inhibition: at 38.3 µM (top of the series)
How it was run: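 Rat S16 Schwann cells with beta-Lac driven by a PMP22 intronic element, compound-treated 24 h at 37 °C. LiveBLAzer FRET B/G read: 460 nm normalized to potassium clavulanate vs DMSO; 535 nm FRET as viability; concentration-effect curves classified.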

[10] = target: Glutaminase kidney isoform, mitochondrial (Homo sapiens) (UniProt O94925); experiment: qHTS for Inhibitors of Glutaminase (GLS): LOPAC Validation (AID 624146);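 further: glutamate product detected by oxidase and peroxidase coupled Amplex red fluorescence gain; nearly all actives have a fitted effect of over 60% in size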
Sequence of Glutaminase kidney isoform, mitochondrial (Homo sapiens) (O94925 whole entry, looked up, canonical isoform): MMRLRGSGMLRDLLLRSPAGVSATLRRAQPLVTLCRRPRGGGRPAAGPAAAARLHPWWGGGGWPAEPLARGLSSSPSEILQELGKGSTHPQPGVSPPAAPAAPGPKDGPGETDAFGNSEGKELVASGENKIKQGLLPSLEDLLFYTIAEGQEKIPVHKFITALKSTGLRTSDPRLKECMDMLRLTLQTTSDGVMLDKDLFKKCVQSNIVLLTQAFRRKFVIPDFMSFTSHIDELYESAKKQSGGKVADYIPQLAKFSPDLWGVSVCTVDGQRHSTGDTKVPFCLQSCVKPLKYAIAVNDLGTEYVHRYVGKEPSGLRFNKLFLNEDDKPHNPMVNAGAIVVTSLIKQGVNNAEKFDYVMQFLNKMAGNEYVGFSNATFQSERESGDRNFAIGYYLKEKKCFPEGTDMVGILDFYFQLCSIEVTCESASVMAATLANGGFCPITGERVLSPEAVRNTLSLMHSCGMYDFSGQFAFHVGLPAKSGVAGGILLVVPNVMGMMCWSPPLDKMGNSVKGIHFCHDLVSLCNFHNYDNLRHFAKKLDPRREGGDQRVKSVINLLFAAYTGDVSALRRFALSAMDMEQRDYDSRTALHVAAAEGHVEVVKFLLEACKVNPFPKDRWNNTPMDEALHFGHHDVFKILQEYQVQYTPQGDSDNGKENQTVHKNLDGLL
How it was run: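 Compounds were pin-transferred onto hKGA, after which L-glutamine (1 mM solution) and a detection mix of glutamate oxidase, HRP and Amplex Red were added. Initial and 30 min RT fluorescence reads were collected.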

For Cc1c2oc3c(C)ccc(C(=O)N[C@@H]4C(=O)N[C@H](C(C)C)C(=O)N5CCC[C@H]5C(=O)N(C)CC(=O)N(C)[C@@H](C(C)C)C(=O)O[C@@H]4C)c3nc-2c(C(=O)N[C@@H]2C(=O)N[C@H](C(C)C)C(=O)N3CCC[C@H]3C(=O)N(C)CC(=O)N(C)[C@@H](C(C)C)C(=O)O[C@@H]2C)c(N)c1=O (I: T[dV]P[Sar][NMeV] / II: T[dV]P[Sar][NMeV]; ester I:1-I:C, II:1-II:C; linker I:N-II:N via Actinocin(9to1)), the max response [1] was -13.6% and -1.23%, the Potency [2] was 31.6 nM (active) and 14.1 nM (active) and the Potency [3] was 50.1 nM (active). The Potency [4] was “inactive”, the Potency [5] was “inactive” and the Potency [6] was “inactive”.
With Oc1c(I)cc(Cl)c2cccnc12 the activity change % (negative = inhibition) [3] was -33.1% (inactive), the Potency [4] was “inactive” and the Potency [5] was “inactive”.
In the case of O=c1[nH]c(=O)n([C@H]2C[C@H](O)[C@@H](CO)O2)cc1C(F)(F)F, the Potency [4] is reported as “inactive”.
In the case of O=c1ccc2ccccc2o1, the outcome [7] is reported as “inactive”, the max response [1] is reported as 0.52% and -14.8% and -12.1% and the max response [2] is reported as 19.9% (inactive) and -2.2% (inactive) and -3.66% (inactive). The activity change % (negative = inhibition) [3] was -6.73% (inactive) and 13.3% (inactive) and -20.8% (inactive), the Potency [4] was “inactive” and the Potency [5] was “inactive”. The Potency [6] was “inactive”.
With CC1(C)O[C@@H]2C[C@H]3[C@@H]4CCC5=CC(=O)CC[C@]5(C)[C@@]4(F)[C@@H](O)C[C@]3(C)[C@]2(C(=O)CCl)O1 the Potency [4] was “inactive”.
In the case of CCCC(=O)Nc1ccc(OCC(O)CNC(C)C)c(C(C)=O)c1 (stereo not given), the Potency [4] is reported as “inactive”.
For CCCCCCc1ccc(O)cc1O, the outcome [7] was “inactive”, the max response [1] was 0.899% and 2.91% and the max response [2] was -14.1% (inactive) and -8.39% (inactive). For the same molecule, the activity change % (negative = inhibition) [3] was -14.5% (inactive) and -21.9% (inactive), the Potency [4] was “inactive” and the Potency [5] was “inactive”. The Potency [6] was “inactive”, the Potency [8] was “inactive” and the Potency [9] was “inactive”.
In the case of C[C@]12CC[C@@H]3c4ccc(O)cc4CC[C@H]3[C@@H]1CC[C@@H]2O, the outcome [7] is reported as “inactive”, the Potency [6] is reported as “inactive” and the Potency [10] is reported as “inactive”.
With CC(O)(P(=O)(O)O)P(=O)(O)O the outcome [7] was “inactive”, the max response [1] was -2.39% and the max response [2] was -16.3% (inactive). The activity change % (negative = inhibition) [3] was -8.4% (inactive) and the Potency [6] was “inactive”.
For CC(Cc1ccccc1)(NC(=O)CN)c1ccccc1 (stereo not given), the Potency [4] was “inactive”.
With Nc1ccc(C(=O)O)cc1 the outcome [7] was “inactive”, the max response [1] was 14.8% and the max response [2] was -5.07% (inactive). For the same molecule, the activity change % (negative = inhibition) [3] was 15.2% (inactive), the Potency [4] was “inactive” and the Potency [6] was “inactive”. The Potency [8] was “inactive”.
With C=C1C[C@H]2[C@@H]3C=C(C)C4=CC(=O)CC[C@]4(C)[C@H]3CC[C@]2(C)[C@@]1(OC(C)=O)C(C)=O the Potency [4] was “inactive”.
